The structures appear in SMILES notation. Values joined by “and” are separate entries in the source; they are usually repeats but may differ in a detail not shown here. Equal entries are not always repeated. Records with an inconclusive call do not appear. Active and inactive are the calls of the source. Calls follow the shape of the full dose curve.

This experiment is described as follows: Mouse Th17 T cell differentiation assay for inhibitors of ROR gamma transcriptional activity. As to conditions: mouse naive CD4 T cells Th17, IL17a-GFP flow cytometry; series mostly up to 20 µM; IL17a-GFP activity, % of control: at the top concentration. An excerpt:
NIH Molecular Libraries Probe Production Network [MLPCN] NIH Chemical Genomics Center [NCGC] MLPCN Grant: R03 DA026211-01 Assay Provider: Dan Littman, New York University Keywords: NIH Roadmap, MLPCN, MLI, MLSMR, qHTS, NCGC, qHTS, nuclear hormone receptor, retinoic acid-related orphan receptor, ROR gamma Assay Overview: The retinoic acid-related orphan receptor (ROR) gamma is a transcription factor that has a central role in the differentiation of Th17 cells, a subset of T helper cells that secrete the inflammatory cytokines IL-17a, IL-17f, and IL-22. Th17 cells have been implicated in graft versus host disease, autoimmune disease and asthma. ROR gamma is induced in naive T helper cells in the presence of TGF-beta combined with IL-6, IL-21, or IL-23, and thereafter directs the expression of the Th17 lineage cytokines. To confirm inhibition of ROR gamma, compounds were tested in a mouse Th17 T cell differentiation assay. Th17 differentiation was tracked by expression of a GFP reporter under the control of the endogenous IL-17a promoter using flow cytometry. Compounds that block ROR gamma activity prevent expression of the IL17a-GFP reporter.
Assay Protocol Summary: Cells from lymph nodes and spleens derived from six to eight week old IL17a-GFP mice (Biocytogen LLC) were used for T cell purification. B220- cells were isolated on an autoMACS Pro with bead depletion of B220+ cells (Miltenyi). Naive CD4+ T cell were further purified as TCRb+CD8- DAPI- CD19- CD4+CD25- CD62L+CD44low/Int by cell sorting on a FACSAria (BD). Cells were cultivated in an incubator at 37 C and 5% CO2 in RPMI 1640 medium (Invitrogen) supplemented with 10% (vol/vol) heat-inactivated FBS (Hyclone), penicillin-streptomycin, 2 mM glutamine and 0.1 mM nonessential amino acids. Cells were seeded on day 0 at a density of 0.4x10^5 cells per ml in 96-well plates coated with anti-CD3e (5 ug/ml) and anti-CD28 (10 ug/ml). Cells were cultured for 4-5 days in Th17 (TGFb (0.3 ng/ml), IL6 (20 ng/ml), anti-IFN-g, and anti-IL-4) condition. At day 1, compounds dissolved in DMSO were added. GFP expression was assayed on day 4 or 5 with DAPI- and PECy7-conjugated CD4+ cells. An LSR II (BD Biosciences) and FlowJo software (Tree Star) were used for flow cytometry. Keywords: NIH Roadmap, MLPCN, MLI, MLSMR, qHTS, NCGC, qHTS, nuclear hormone receptor, retinoic acid-related orphan receptor, ROR gamma
In general terms: Flow cytometry measures light scatter and fluorescence of single cells or particles in a stream.
Take `COc1ccc(C(CC(=O)N2CCCC(C)C2)c2ccc3c(c2)OCO3)c(O)c1` (stereo not given): the “IL17a-GFP activity, % of control” value is 102% (inactive).

With `COc1cc(OC)c(C(CC(=O)N2CC(C)CC(C)C2)c2ccc3c(c2)OCO3)c(OCC#N)c1` (stereo not given), the Potency was 3 µM (active).

On to `COc1ccc(C(CC(=O)N2CC(C)CC(C)C2)c2c(O)cc(OC)cc2OC)cc1` (stereo not given), for which the Potency is 0.4 µM (active).

Turning to `COCOc1cc(OC)cc(OC)c1C(CC(=O)N1CC(C)CC(C)C1)c1ccc2c(c1)OCO2` (stereo not given), the Potency is 1 µM (active).

Turning to `COc1cc(OC)c(C(CC(=O)N2CCCC(C)C2)c2ccc3c(c2)OCO3)c(OC)c1` (stereo not given), the Potency was 2 µM (active).

With `COc1cc(O)c(C(CC(=O)N2CCCC(C)C2)c2ccc(C)cc2)c(OC)c1` (stereo not given), the Potency is 4 µM (active).

Take `COc1cc(O)c(C(CC(=O)N2CC(C)CC(C)C2)c2ccc3c(c2)OCCO3)c(OC)c1` (stereo not given): the Potency is 0.3 µM (active).

In the case of `COc1cc(O)c(C(CC(=O)N2CC(C)OC(C)C2)c2ccc3c(c2)OCO3)c(OC)c1` (stereo not given), the Potency was 0.8 µM (active).

As to `COc1cc(O)c(C(CC(=O)N2CCC(C)CC2)c2ccc3c(c2)OCO3)c(OC)c1` (stereo not given), the “IL17a-GFP activity, % of control” value was 78.2% (inactive).

For `COc1cc(O)c(C(CC(=O)N2CCCC(C)C2)c2cccs2)c(OC)c1` (stereo not given), the Potency was 6 µM (active).

`COc1cc(O)c(C(CC(=O)N2CC(C)NC(C)C2)c2ccc3c(c2)OCO3)c(OC)c1` (stereo not given): the “IL17a-GFP activity, % of control” value is 87.7% (inactive).

For the compound `COc1cc(O)c(C(CC(=O)N2CC(C)CC(C)C2)c2ccc(N(C)C)cc2)c(OC)c1` (stereo not given), the Potency is 0.4 µM (active).

`COc1ccc(C(CC(=O)N2CCCC(C)C2)c2c(O)cc(OC)cc2OC)c(OC)c1` (stereo not given): the “IL17a-GFP activity, % of control” value was 158% (inactive).

Regarding `COc1cc(O)c(C(CC(=O)N2CCCC(C)C2)c2ccccc2)c(OC)c1` (stereo not given), the “IL17a-GFP activity, % of control” value was 103% (inactive).

For the compound `COc1ccc(C(CC(=O)N2CCCC(C)C2)c2c(O)cc(OC)cc2OC)cc1` (stereo not given), the Potency is 5 µM (active).

As for `COc1cc(O)c(C(CC(=O)N2CCCC(C)(C)C2)c2ccc3c(c2)OCO3)c(OC)c1` (stereo not given), the Potency was 6 µM (active).

Take `COc1cc(O)c(C(CC(=O)N2CCCC(C(F)(F)F)C2)c2ccc3c(c2)OCO3)c(OC)c1` (stereo not given): the Potency is 7 µM (active).

Regarding `COc1cc(O)c(C(CC(=O)N2CC(C)CC(C)C2)c2ccc(O)cc2)c(OC)c1` (stereo not given), the Potency is 0.3 µM (active).

On to `COc1cc(O)c(C(CC(=O)N2CC(C)CC(C)C2)c2ccc(C)cc2)c(OC)c1` (stereo not given), for which the Potency was 0.5 µM (active).

`COc1cccc(O)c1C(CC(=O)N1CCCC(C)C1)c1ccc2c(c1)OCO2` (stereo not given): the “IL17a-GFP activity, % of control” value was 55.9% (inactive).

As for `COc1cc(O)c(C(CC(=O)N2CC(C)CC(C)C2)c2ccc3c(c2)OCO3)c(OC)c1` (stereo not given), the Potency is 500 nM (active) and 700 nM (active).

Regarding `COc1cc(OC)c(C(CC(=O)N2CC(C)CC(C)C2)c2ccc3c(c2)OCO3)c(OCC(N)=O)c1` (stereo not given), the “IL17a-GFP activity, % of control” value is 55.9% (inactive).

With `COc1cc(O)c(C(CC(=O)N2CCCC(C)C2)c2ccccc2C)c(OC)c1` (stereo not given), the “IL17a-GFP activity, % of control” value was 105% (inactive).

For the compound `COc1cc(OC)c(C(CC(=O)N2CC(C)CC(C)C2)c2ccc3c(c2)OCO3)c(OC)c1` (stereo not given), the Potency was 0.8 µM (active).

On to `COc1cc(O)c(C(CC(=O)N2C[C@H](C)C[C@H](C)C2)c2ccc3c(c2)OCO3)c(OC)c1` (stereo not given in full), for which the Potency was 0.4 µM (active).

Source of the values: PubChem BioAssay AID492954 (National Center for Advancing Translational Sciences (NCATS), 2010).
